A selection: hits, their analogues and other compounds. The true share with any hit is near 6.2%.
S2 tox: reduces viability in counter-screen for ATXN expression inhibitors; Potency, µM (doses to about 56.7 µM), hits mostly cytotoxic; S2 cells (HEK-293 line with an ATXN2-luciferase reporter) viability, CellTiter-Fluor protease fluorescence, 24 h; AID 651635; actives 0.49% (n = 400,000); also: nearly all actives have a fitted effect of over 40% in size
HT1080 IDH1KD tx: toxicity to HT-1080 IDH1 knockdown cells (counter line); HT-1080 IDH1 knockdown viability, ATP luminescence, 48 h; Potency, µM (titrated, usually from 46.1 µM), for inactives: at the top dose activity, negative = toxicity, most hits filed as cytotoxic; actives 2% (n = 360,000);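 also: 0% = DMSO wells and -100% = cell-free medium wells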
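Viability of IDH1-knockdown HT-1080 fibrosarcoma cells was assessed by CellTiter-Glo after 48 h at 37 °C with titrated compound; concentration-effect curves were classified by fit quality and response size.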
KB-V1 MDR tox: KB-V1 MDR subline cytotoxicity | KB-V1 MDR cells viability, CellTiter-Glo, 72 h | Potency, µM (titrated, usually from 46.1 µM), usual class: cytotoxic | actives 3.4% (n = 400,000); also: % is scaled to controls: 0 for no effect and ±100 for the full control effect; nearly all actives have a fitted effect of over 60% in size
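Luminescent ATP read-out (CellTiter-Glo, 10 min) measures survival of drug-selected KB-V1 MDR cells after 72 h, 37 degrees C compound exposure. Medium: phenol-red-free DMEM, 10% FBS. Values from fitted concentration-response curves.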
KB-3-1 cytotox: kills parental KB-3-1 adenocarcinoma cells. KB-3-1 viability, CellTiter-Glo ATP luminescence, 72 h. AID 1347075. Potency, µM (series often up to 46.1 µM), hits mostly cytotoxic. actives 1.4% (n = 400,000); also: % is scaled to controls: 0 for no effect and ±100 for the full control effect; nearly all actives have a fitted effect of over 60% in size
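Cytotoxicity measured as CellTiter-Glo luminescence after 72 h at 37 C. Compound titrations were pinned onto drug-naive KB-3-1 parental adenocarcinoma cells grown in DMEM with 10% FBS, and normalized data fitted to concentration-response curves.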
HT1080-NT tox: kills 2HG-producing HT-1080-NT fibrosarcoma cells | HT-1080-NT fibrosarcoma viability, CellTiter-Glo ATP luminescence, 48 h | Potency, µM (titrated, usually from 46.1 µM), inactives show top-dose activity, negative = less viability, most hits filed as cytotoxic | actives 1.6% (n = 360,000);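 also: NT is the 2HG producing partner of a matched IDH1 knockdown line; 0% = DMSO-treated cells and -100% = media-only wells without cells; nearly all actives have a fitted effect of over 55% in size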
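Compounds were tested in concentration-response format on HT-1080-NT cells for 48 hours at 37 degrees C. Cell viability came from CellTiter-Glo luminescence; curves were classified by r2, response magnitude and activity.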
ATXN2 expr inh: inhibitors of ATXN2 expression; HEK-293 ATXN2-luciferase reporter, luminescence, 24 h; Potency, µM (highest dose often 57 µM), without a hit: top-dose activity change, negative = inhibition, usual class: inhibitors; actives 0.72% (n = 360,000); AID 1745845; also: % is scaled to controls: 0 for no effect and ±100 for the full control effect; nearly all actives have a fitted effect of over 55% in size
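ATXN2-luciferase reporter cells (luciferase flanked by upstream and downstream ATXN2 gene portions) were treated 24 h at 37 °C with compounds at up to 57 uM. SteadyGlo luminescence gave expression; GF-AFC fluorescence gave viability.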
* = called active by the depositor; i = inactive; ? = inconclusive; · = not tested or not shown; ! = not confirmed by another sample; [ ] = remark or other dose. Calls follow the shape of the dose curve; as a rule, active = well fitted curve in the direction sought with a large enough effect; inconclusive = small, poorly fitted or top-dose-only effect, or another doubt; inactive = no such curve, though single readings can be large; an effect the other way counts as inactive or inconclusive. Potency is read from the fitted curve at half-maximal effect.

SMILES	S2 tox	HT1080 IDH1KD tx	KB-V1 MDR tox	KB-3-1 cytotox	HT1080-NT tox	ATXN2 expr inh
CC1(C)C[C@H](O)[C@]2(CO)[C@H](O)C[C@]3(C)C(=CCC4[C@@]5(C)CC[C@H](O)C(C)(C)C5CC[C@]43C)[C@@H]2C1 (stereo partly specified)	?	?	?	?	21µM*	?
Cn1c(N2CCCCC2)nc2c1c(=O)n(Cc1cccc(Br)c1)c(=O)n2C	?	15%	10µM*	i	5%	10%
CCOc1ccc(-n2c(SCC(=O)Nc3ccc(Br)cc3)nc3n[nH]c(C)c3c2=N)cc1	?	16µM*	i	i	15µM*	?
Fc1ccc(-n2cc(-c3ccccc3)c3c(=S)nc[nH]c32)cc1	·	?	i	18µM*	-29%	0%
CN(CC(=O)Oc1ccc(-c2nnco2)cc1)S(=O)(=O)c1ccc(F)cc1	?	2%	i	i	3%	1%
O=C(Nc1cccc(S(=O)(=O)N2CCCC2)c1)c1cccc(S(=O)(=O)N2CCOCC2)c1	?	7%	i	i	-4%	·
COc1ccc2nc(NC(=O)C3CCN(S(=O)(=O)c4cccc5nsnc45)CC3)sc2c1	i	?	1.6µM*	?	-11%	?
COc1cc(C(=O)OCC(=O)N2c3ccccc3NC(=O)C2(C)C)ccc1OCC(C)C	i	-14%	21µM*	i	-2%	-16%
C=CCN1[C@@H](Cc2ccccc2)COc2cc(N3CCSCC3)ccc2S1(=O)=O	i	-9%	i	i	-4%	13%
C/C(=N\OCC(=O)OCC(=O)N(C)c1ccccc1)c1ccc2c(c1)OCO2	i	5%	i	i	8%	·
C/C=C/c1cccc(-c2nc(C(=O)N3CCN(C)CC3)cc3c2[C@@H](CCO)N(C(=O)NC(C)C)C3)c1	i	-1%	i	i	11%	0%
O=C(CSc1nnc(SCc2ccccc2)s1)N/N=C/c1c(Cl)cccc1Cl	i	-10%	?	i	-5%	2%
Fc1cccc(Cl)c1C1SCc2nc3ccccc3n21 (stereo unspecified)	i	?	23µM*	23µM*	?	-2%
FC(F)(F)c1ccc(-n2cnc3ccccc32)nc1	i	1%	i	i	0%	45%
CCOc1ccc2nc(NS(=O)(=O)Cc3ccccc3)sc2c1	i	6.5µM*	?	?	5.8µM*	27%
COC(=O)c1c(NC(=O)c2ccc(C)c(S(=O)(=O)Nc3ccccc3C)c2)sc2c1CCCC2	i	10%	23µM*	i	6%	-1%
COc1ccc(-c2n[nH]c3c2C(c2ccc(OC)c(OC)c2)N(c2ccccc2)C3=O)cc1 (stereo unspecified)	i	?	15µM*	?	?	3%
Cn1c(/C=C/c2ccc(Cl)cc2Cl)c([N+](=O)[O-])c(=O)n(C)c1=O	?	-18%	?	7.3µM*	-19%	?
N=C(N)SCc1ccccn1	i	9%	i	i	5%	0%
CCCN(CCC)C(=O)Cn1c(=O)n(Cc2ccc(C(=O)NCCc3ccc(OC)c(OC)c3)cc2)c(=O)c2ccccc21	i	·	i	i	·	-57%
CC(C(=O)NCC1CCCCC1)N1CCN(S(=O)(=O)c2cccs2)CC1 (stereo unspecified)	i	0%	i	i	0%	-7%
COc1ccc2nc(C)cc(SCC(=O)Nc3c(C)cccc3C)c2c1	i	11%	?	i	2%	-3%
Cc1[nH]c(=O)[nH]c(=O)c1Sc1ccccc1[N+](=O)[O-]	i	17%	i	i	8%	28%
COc1cccc(OC)c1C(=O)Nc1cccc(S(=O)(=O)Nc2ccccc2Cl)c1	i	1%	i	i	0%	9%
NCCCNCCCCNC(=O)C(O)NC(=O)CCCCCCN=C(N)N (stereo unspecified)	i	·	·	·	·	·
O=C(Nc1cccc(S(=O)(=O)N2CCCCC2)c1)Nc1ccc(Cl)cc1Cl	?	16µM*	?	?	21µM*	?
